# Shown are actives, neighbours in structure and some others; about 15% of the full set was active somewhere.
# Pf growth 96h: P. falciparum growth inhibition at 96 hours | P. falciparum luciferase reporter growth, 96 h | Potency, µM (titrated, usually from 28.7 µM), without a hit: at the top dose activity change, negative = inhibition, usual class: inhibitors | 320,000 tested, 6.9% active | AID 504834; further: potency means the concentration at half of the fitted maximal effect; on the % scale 0 is the no-effect control and ±100 the full control effect
#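 P. falciparum expressing integrated firefly luciferase, in erythrocytes at 2% hematocrit, 0.05% parasitemia, incubated with compounds 96 h at 37 C, 5% CO2. Growth inhibition read as loss of luminescence; two-generation exposure targets delayed-death apicoplast inhibitors.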
# Sm TGR block: inhibitors of Schistosoma mansoni thioredoxin glutathione reductase | Q962Y6 | purified TGR, DTNB reduction, TNB absorbance 405 nm | Potency, µM (highest dose often 114 µM), without a hit: top-dose activity change, negative = inhibition, usual class: inhibitors | 360,000 tested, 3% active; further: potency means the concentration at half of the fitted maximal effect; on the % scale 0 is the no-effect control and ±100 the full control effect; nearly all actives have a fitted effect of over 60% in size
#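 Kinetic colorimetric format: TGR-catalysed, NADPH-driven DTNB reduction monitored via TNB absorbance. Enzyme dispensed at 20 nM; compound exposure 15 min at room temperature before reaction start.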
# HCV inhibitor: inhibitors of hepatitis C virus infection. AID 651820. 340,000 tested, 3.4% active. Potency, µM (titrated, usually from 41.8 µM), for the others: at the highest dose activity change, negative = inhibition, most hits filed as inhibitors. Huh7.5.1 HCVcc-Cre infection, luciferase reporter, 44 h; further: potency means the concentration at half of the fitted maximal effect; on the % scale 0 is the no-effect control and ±100 the full control effect
#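 Whole-lifecycle infectious HCVcc-Cre system; cells 1,000/well, compound then virus (~0.5 moi) added 4 h after plating, 44 h culture. Luciferase read 15 sec following 15 min substrate incubation, room temp.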
# HCMV inh: human cytomegalovirus inhibition | activity change, negative = inhibition, % at 57.5 µM | AID 1259415 | HFF cells, HCMV-luciferase reporter, 72 h; stronger effect = lower value | 410,000 tested, 4.5% active; in the data active means activity change below about -60%; inconclusive means no clear call, values can overlap the other calls; inactive means above about -39%; further: on the % scale 0 is the no-effect control and ±100 the full control effect
#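 Two compound doses tested in HFFs infected with HCMV-luciferase, MOI 1 PFU/cell, 72 h at 37C. Lysate luminescence read with OneGlo; data normalized against buffer-only and 10uM Salinomycin inhibitor controls.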
# SARS PLP yeast: SARS-CoV PLP inhibition in yeast; AID 485353; Potency, µM (titrated, usually from 32.9 µM), inactives show at the top dose activity, positive = growth rescue, most hits filed as activators; S. cerevisiae expressing SARS-CoV PLpro, growth rescue; 330,000 tested, 0.19% active; calls by dose curve; further: potency means the concentration at half of the fitted maximal effect; 0% is about no effect; nearly all actives have a fitted effect of over 55% in size
# Pf growth 48h: P. falciparum growth inhibition at 48 hours (one generation) | P. falciparum luciferase growth in erythrocytes, 48 h | Potency, µM (highest dose often 28.7 µM), without a hit: at the highest dose activity change, negative = inhibition, hits mostly inhibitors | 310,000 tested, 5.9% active | AID 504832; further: potency means the concentration at half of the fitted maximal effect; on the % scale 0 is the no-effect control and ±100 the full control effect
#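 Read-out is firefly luciferase luminescence from an integrated reporter in P. falciparum, so falling signal marks reduced parasite growth. Infected erythrocytes were at 2% hematocrit and 0.1% parasitemia (final) in Albumax-supplemented RPMI 1640.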
# Active calls of the source: *; ? = inconclusive; . = no result shown; ! = not active in a repeat; [ ] = dose if it differs, or a comment. Unless noted, the call rests on the fitted dose curve; in most records, active means well fitted curve in the direction sought with a large enough effect; inconclusive means small, poorly fitted or top-dose-only effect, or another doubt; inactive means no such curve, though single readings can be large; an effect the other way counts as inactive or inconclusive.
SMILES,Pf growth 96h,Sm TGR block,HCV inhibitor,HCMV inh,SARS PLP yeast,Pf growth 48h
Oc1ccc2[nH]cc(CCCCN3CC=C(c4ccccc4)CC3)c2c1,4.3µM*,.,.,.,.,4.3µM*
O=C(O)C1Nc2c(O)cc(Cl)c([N+](=O)[O-])c2C2C=CCC12 (stereo unspecified),?,3.5µM*,-2%,?,?,38%
CN1CCN(c2ccc(S(C)(=O)=O)cc2[N+](=O)[O-])CC1,12µM*,-9%,35%,1,2%,6%
OCCC1CN(C/C=C/c2ccco2)CCN1Cc1ccccc1 (stereo unspecified),?,20µM*,-6%,22,-2%,?
COc1cc(/C=N\NC(=O)c2ccc(-c3ccccc3)cc2)cc(OC)c1OC(C)=O,?,?,?,25,2%,?
O=C(CN1CCN(C(c2ccccc2)c2ccccc2)CC1)N1N=CCC1c1ccccc1 (stereo unspecified),12µM*,4%,?,-5,0%,?
O=C(CSc1ccc(-c2ccco2)nn1)NCc1ccccc1,?,35µM*,-5%,19,11%,-12%
CCOc1ccccc1C(=O)Nc1nnc(COC)s1,-22%,17%,7.1µM*,6,14%,13%
COCc1ccc(C(=O)NC2CCCc3c2cnn3-c2cc(C)cc(C)c2)s1 (stereo unspecified),7.4µM*,-16%,13µM*,?,-17%,?
COc1ccc(C(=O)NC(C)c2ccc(-n3ccnc3)cc2)cc1S(=O)(=O)N1CCOCC1 (stereo unspecified),-23%,-19%,16%,-10,-6%,39%
COc1ccc(S(=O)(=O)N(CC(=O)Nc2ccccc2Br)Cc2ccccc2)cc1,.,0%,.,-31,.,.
C[C@H]1[C@@H](NS(=O)(=O)c2ccc(Cl)cc2)CC[C@@]23CCCN2C(=O)CCC[C@@H]13,.,.,.,23,.,.
CCN(CC)CCOc1ccc(Br)cc1,2.6µM*,-6%,?,?,8%,4%
CCOC(=O)N1CCC(N2CCCC(C(=O)c3ccc4cc(OC)ccc4c3)C2)CC1 (stereo unspecified),?,-10%,?,-12,2%,8.3µM*
Cc1ccccc1NS(=O)(=O)c1ccc2[nH]cc(C(=O)NCCCN3CCOCC3)c(=O)c2c1,-9%,7%,6%,?,3%,4.1µM*
Cc1ccc(CN(C)C(=O)c2ccc(S(=O)(=O)N3CCCCCC3)cc2)o1,?,50µM*,22%,-25,-10%,-16%
Cc1oc(-c2ccc(Cl)cc2)nc1CS(=O)CC(=O)NCCCN(C)C1CCCCC1 (stereo unspecified),47%,0%,10µM*,-70*,.,?
CN(c1ccccc1)S(=O)(=O)c1ccc(NC(=O)c2ccc(-c3ccccc3)cc2)cc1,?,-15%,.,-96*,2%,?
CCOc1cccc2cc(-c3nc4sc5c(c4c(=O)[nH]3)CCC(C(C)(C)C)C5)c(=O)oc12 (stereo unspecified),.,0%,.,-33,.,.
CN1CCN(c2ccc(Cl)cc2NC(=O)c2ccc(S(=O)(=O)N(C)C)cc2)CC1,3.3µM*,-4%,11%,77,7%,.
COCCOC(=O)c1c(C)n(C)c2ccc(OC(=O)c3c(OC)cccc3OC)cc12,?,8%,?,5,1%,1.9µM*
COc1ccccc1NC(=O)CSc1nccc(-c2ccco2)n1,?,25µM*,-8%,16,0%,?
C/C(=N\NC(=O)c1nnn(-c2nonc2N)c1CN1CCC(C)CC1)c1ccc(Br)cc1,.,.,.,-25,.,.
Cc1cccc(N(C)C(=S)Oc2ccc3ccccc3c2)c1,13%,9%,3%[8.37 µM],-61*,-16%,-19%
CCN(c1ccccc1)S(=O)(=O)c1ccc(OC)c(NC(=O)C2CC2)c1,-24%,-8%,-23%,-10,-9%,?
SMILES,Pf growth 96h,Sm TGR block,HCV inhibitor,HCMV inh,SARS PLP yeast,Pf growth 48h
O=[N+]([O-])c1ccc(COc2cccc(CO)c2)cc1,.,.,.,51,.,.
COc1ccc(C(CNC(=O)c2cccc(S(=O)(=O)Nc3cccc(C)c3)c2)N2CCOCC2)cc1 (stereo unspecified),?,-15%,1%,-30,0%,?
CC#CCCCC(=O)Nc1cccc(C(=O)O)c1,10µM*,-35%,3%,109,2%,143%
O=C(C1COc2ccccc2O1)N1CCOCC1 (stereo unspecified),-8%,0%,-3%,-17,-4%,26%
O=C1NC(=O)/C(=C/c2ccc(-c3cc(C(=O)O)ccc3Cl)o2)S1,?,-25%,8%,-11,2%,6%
Cc1cc(Nc2cccc(Br)c2)n2c(nc3ccccc32)c1C#N,.,0%,.,-38,.,.
O=c1cc(-c2ccccc2)oc2cc(O)c(O)c(O)c12,.,.,-19%,59,?,.
CCN(CC(=O)Nc1ccc(NC(C)=O)cc1)C(=O)CSC(c1ccccc1)c1ccccc1,-21%,-13%,10µM*,?,3%,?
CCOc1ccccc1-c1cc(C(=O)Nc2ccc(C(=O)O)cc2)c2ccccc2n1,10µM*,13%,-2%,115,-3%,?
COc1cc(C(=O)Nc2ccc(Nc3ccccc3)cc2)cc(OC)c1OC,13µM*,4%,?,18,-4%,-6%
COc1ccc2cc(C(C)c3nc4ccccc4c(=O)n3N)ccc2c1 (stereo unspecified),1.2µM*,-11%,-6%,-10,?,?
COc1ccc(S(=O)(=O)NC2CC3CCC2C3)cc1 (stereo unspecified),8.3µM*,-9%,9%,18,-15%,8%
COc1ccc2nc3n(c(=O)c2c1)-c1ccc(Cl)cc1C(=O)NC3Cc1ccc(O)cc1 (stereo unspecified),.,.,?,0,.,.
COc1ccc([N+](=O)[O-])cc1NC(=O)CSCc1ccccc1,?,-3%,-30%,-19,-26%,4%
CCN(CCNCC(O)COCc1ccc(Cl)cc1)c1cccc(C)c1 (stereo unspecified),?,-7%,16µM*,26,-8%,8.3µM*
CCOc1ccc(CCNC(=O)c2cc(C)nc3c2c(C)nn3-c2cccc(F)c2)cc1,.,1%,.,-8,.,.
Cn1cc([N+](=O)[O-])c(C(=O)Nc2cc(Oc3cccnc3)cc([N+](=O)[O-])c2)n1,18%,5%,?,-106*,5%,1%

# Screening results (PubChem)
